Test [1] deals with Glucocorticoid receptor (Homo sapiens) (UniProt P04150). The experiment in a line: GR-GFP Redistribution (AID 450;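 active means compounds whose dose series gives a full or clear partial fitted curve of increased nuclear translocation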; further: potency means the concentration at half of the fitted maximal effect). The conditions noted are these: U2OS GR-GFP nuclear translocation, laser cytometry, 2 h.
Test [2] has the same target. The experiment in a line: GR-EFC Redistribution (AID 451; calls by dose curve; further: potency means the concentration at half of the fitted maximal effect). Particulars: CHO-K1 GR-EFC translocation, beta-gal luminescence, 2 h. A digest of the protocol:
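Translocation of GR-ED fusion to nuclear EA restores b-gal, read by luminescence after 1 h room-temperature detection. Engineered CHO-K1 biosensor cells, 1,000/well, exposed 2 h at 37 C to titrations up to 46 uM final.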

In test [3] the target is Mitogen-activated protein kinase 10 (Mus musculus) (UniProt Q61831). In words: JNK3 AlphaScreen Assay (AID 530; active means well fitted curve in either direction with a large enough effect, not every such curve was filed as active;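 further: kinase came from lysate of stimulated human HepG2 cells; signal reports phosphorylation of biotinylated GST-cJun 1-79 at Ser73 with 10 µM ATP; on the % scale 0 is the no-effect control and ±100 the full control effect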). Summed up: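 Room-temperature AlphaScreen kinase assay; pre-activated HepG2 lysate as JNK3 source, biotin-GST-cJun(1-79) substrate, 10 uM ATP, compound 15 min preincubation.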
Test [4] concerns the target Ubiquitin carboxyl-terminal hydrolase 1 (Homo sapiens) (UniProt O94782). In words: Inhibitors of USP1/UAF1: Pilot qHTS (AID 504865).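 Further: rhodamine fluorescence freed from ubiquitin-rhodamine substrate followed over time; top concentration of the series differs between compounds; on the % scale 0 is the no-effect control and ±100 the full control effect; nearly all actives have a fitted effect of over 35% in size.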 A digest of the protocol:
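Deubiquitinase activity followed as kinetic rhodamine fluorescence release from 150 nM Ub-Rho. 1 nM USP1/UAF1 with compound, after 15 min room-temperature preincubation, in HEPES pH 7.8 buffer containing TCEP, EDTA, BSA and Tween-20.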

Test [5] has as its target DNA dC->dU-editing enzyme APOBEC-3G (Homo sapiens) (UniProt Q9HC16). The experiment in a line: qHTS for inhibitors of Vif-A3G interactions: Validation (AID 588379). Further: potency means the concentration at half of the fitted maximal effect. On activity change, negative = inhibition: 0% is about no effect. Summed up:
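HeLa cells stably expressing Vif and A3G-eYFP, 700 cells/well, incubated overnight at 37 deg C, then exposed to compound overnight at 37 deg C. Inhibition of Vif-mediated degradation read as increased yellow fluorescence (Ex 488/Em 500-530) by laser-scanning cytometry.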

Test [6] is described as follows: Primary qHTS for small molecule stabilizers of the endoplasmic reticulum resident proteome: Secreted ER Calcium Modulated Protein (SERCaMP) assay (AID 1508630). Further: on the % scale 0 is the no-effect control and ±100 the full control effect. A digest of the protocol:
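GLuc-SERCaMP-expressing SH-SY5Y cells, pretreated 16 h with compound, are challenged with thapsigargin to empty ER calcium stores; after 4 h, coelenterazine is added directly to the medium and luminescence is imaged.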
In general terms: In qHTS, concentration-response curves come from the screen itself.

The target of test [7] is 3',5'-cyclic-AMP phosphodiesterase 4B (Homo sapiens) (UniProt Q07343). In words: qHTS Assay for Inhibitors of PDE-IV (AID 607; active means well fitted activation curve with a large enough effect in the main read-out, with a control signal flat, not every such curve was filed as active; further: % of control where 0% means no effect). Summed up:
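The readout is membrane depolarisation from a cAMP-sensing CNG channel, detected with a potential dye at ex 535/em 590. Cells were HEK293-derived (endogenous PDE-IV) at 1000 cells/well, titrated up to 22.9 uM final.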

A short description of test [8]: qHTS Assay for Lipid Storage Modulators (AID 1519; calls by dose curve; on activity change, negative = inhibition: on the % scale 0 is the no-effect control and ±100 the full control effect). The conditions noted are these: Drosophila S3 cells, BODIPY lipid droplet/cell ratio, laser cytometry, cells loaded with oleic acid. Summed up: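 Cells seeded at 5,000 per well were treated with compounds over a concentration series and loaded with oleic acid (400 uM, as added). Lipid droplet fluorescence (488 nm excitation, 500-530 nm channel) was read by laser-scanning cytometry and normalized to 20 uM Triacsin C.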

Test [9] in a line: qHTS for Activators of p53 Stress Response Pathway screened against the NCATS CANVASS Library (AID 1347388). Further: 0% is about no effect. A digest of the protocol: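 Beta-lactamase reporter driven by p53 response elements in HCT-116 cells, read as the 460 nm/530 nm emission ratio after CCF4 loading, following 16 h of exposure to an 11-point series. Cell viability was measured in the same wells by CellTiter-Glo luminescence.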

Test [10] is described as follows: qHTS assay for small molecule disruptors of mitochondrial membrane potential screened against the NCATS CANVASS Library (AID 1347389). Further: on the % scale 0 is the no-effect control and ±100 the full control effect; nearly all actives have a fitted effect of over 60% in size. A digest of the protocol:
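HepG2 cells (2,000/well) were plated overnight at 37C, exposed to compound for 1 hr at 37C/5% CO2, then loaded with Mito-MPS dye for 30 min. Depolarization was read as a drop in red (590 nm) to green (535 nm) fluorescence ratio.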

The nature of test [11]: Secretion counterscreen for inhibitors of the SERCaMP assay screened against the NCATS CANVASS Library (AID 1347390).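 Further: light from luciferase secreted into medium read as a measure of general secretion; on the % scale 0 is the no-effect control and ±100 the full control effect.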 A digest of the protocol:
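Counterscreen for secretory-pathway interference: after 4 h attachment, SH-SY5Y-GLuc cells were exposed 20 hours to compounds (final 0.001 - 77 uM), then coelenterazine added and GLuc luminescence recorded; Brefeldin A served as control.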
On the technique in general: Counterscreens check selectivity or assay interference.

A short description of test [12]: qHTS for inhibitors of ER calcium dysfunction: SERCaMP assay screened against the NCATS CANVASS Library (AID 1347393).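 Further: on the % scale 0 is the no-effect control and ±100 the full control effect; lower secreted reporter signal means inhibitor of ER calcium depletion; nearly all actives have a fitted effect of over 40% in size.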 Summed up: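 Thapsigargin-induced ER calcium depletion drives GLuc-SERCaMP secretion from SH-SY5Y cells; compounds given 16 h beforehand were scored by lowered coelenterazine luminescence after 4 h challenge.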
The nature of test [13]: DH5-alpha competent E. coli microbial cell viability qHTS against the NCATS CANVASS Library (AID 1347377). Further: 0% is about no effect. The conditions noted are these: outcome: dose series up to 46.1 µM unless noted. A digest of the protocol: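 DH5-alpha E. coli suspension (0.9 OD culture diluted to 0.2 OD) exposed to compounds in an 11-point series, overnight at 37C, 5% CO2. Viability read as ATP by BacTiter-Glo luminescence after 20 min at room temperature.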

Test [14] in a line: qHTS for Antimalaria activity screened against the NCATS CANVASS Library (AID 1347380). Further: nearly all actives have a fitted effect of over 40% in size. Further: potency means the concentration at half of the fitted maximal effect.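 On activity change, negative = inhibition: Plasmodium falciparum strain Dd2 asexual parasites grown in red blood cells.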 A digest of the protocol: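 P. falciparum Dd2-infected RBCs (2.5% hematocrit final, 0.3% parasitemia) in Albumax II RPMI were exposed to compounds in an 11-point qHTS series for 72 h at 37C under 5% O2/5% CO2, then lysed with SYBR Green.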
Test [15] is described as follows: SW1088 Cancer Cell Toxicity qHTS against the NCATS CANVASS Library (AID 1347350). Further: nearly all actives have a fitted effect of over 75% in size. Further: potency means the concentration at half of the fitted maximal effect. Summed up: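 In this cytotoxicity screen, 1000 cells per well rested 4 hours, then received compound (11 concentrations) for a 72-hour incubation; an ATP-dependent luminescent signal (CellTiter-Glo) was the endpoint.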
The nature of test [16]: HEK-293 Cancer Cell Toxicity qHTS against the NCATS CANVASS Library (AID 1347355). Further: potency means the concentration at half of the fitted maximal effect; nearly all actives have a fitted effect of over 65% in size. Summed up: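 Cells were seeded at 1000 per well and allowed to settle 4 hours at 37 degrees C before pin transfer of compounds as an 11-point series. Viability was read by CellTiter-Glo luminescence after 72 hours' exposure.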
[17] abbreviates: measured here: cell count channel max response.
Where [18] appears, read: measured here: lipid channel max response.

Structures are written as SMILES. “And” between values parts separate entries of the source, which are not always exact repeats. Identical values can stand only once. Records with an inconclusive call do not appear. The source made the active and inactive calls. Unless noted, the call rests on the fitted dose curve; in most records, active means well fitted curve in the direction sought with a large enough effect; inconclusive means small, poorly fitted or top-dose-only effect, or another doubt; inactive means no such curve, though single readings can be large; an effect the other way counts as inactive or inconclusive. Bounds are passed on as bounds.

Chain of DNA dC->dU-editing enzyme APOBEC-3G (Homo sapiens) (Q9HC16 whole entry, looked up): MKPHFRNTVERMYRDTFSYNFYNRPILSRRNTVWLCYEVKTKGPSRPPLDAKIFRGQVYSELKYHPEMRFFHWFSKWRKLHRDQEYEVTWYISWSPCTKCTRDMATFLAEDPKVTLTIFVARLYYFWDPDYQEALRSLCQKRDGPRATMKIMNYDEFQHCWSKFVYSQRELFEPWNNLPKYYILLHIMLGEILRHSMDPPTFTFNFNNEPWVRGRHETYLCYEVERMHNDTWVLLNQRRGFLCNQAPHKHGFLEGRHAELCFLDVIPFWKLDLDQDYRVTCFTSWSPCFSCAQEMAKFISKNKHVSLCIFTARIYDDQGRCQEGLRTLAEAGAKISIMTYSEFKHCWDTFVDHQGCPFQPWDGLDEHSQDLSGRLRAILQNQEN
Chain of Glucocorticoid receptor (Homo sapiens) (P04150 whole entry, looked up): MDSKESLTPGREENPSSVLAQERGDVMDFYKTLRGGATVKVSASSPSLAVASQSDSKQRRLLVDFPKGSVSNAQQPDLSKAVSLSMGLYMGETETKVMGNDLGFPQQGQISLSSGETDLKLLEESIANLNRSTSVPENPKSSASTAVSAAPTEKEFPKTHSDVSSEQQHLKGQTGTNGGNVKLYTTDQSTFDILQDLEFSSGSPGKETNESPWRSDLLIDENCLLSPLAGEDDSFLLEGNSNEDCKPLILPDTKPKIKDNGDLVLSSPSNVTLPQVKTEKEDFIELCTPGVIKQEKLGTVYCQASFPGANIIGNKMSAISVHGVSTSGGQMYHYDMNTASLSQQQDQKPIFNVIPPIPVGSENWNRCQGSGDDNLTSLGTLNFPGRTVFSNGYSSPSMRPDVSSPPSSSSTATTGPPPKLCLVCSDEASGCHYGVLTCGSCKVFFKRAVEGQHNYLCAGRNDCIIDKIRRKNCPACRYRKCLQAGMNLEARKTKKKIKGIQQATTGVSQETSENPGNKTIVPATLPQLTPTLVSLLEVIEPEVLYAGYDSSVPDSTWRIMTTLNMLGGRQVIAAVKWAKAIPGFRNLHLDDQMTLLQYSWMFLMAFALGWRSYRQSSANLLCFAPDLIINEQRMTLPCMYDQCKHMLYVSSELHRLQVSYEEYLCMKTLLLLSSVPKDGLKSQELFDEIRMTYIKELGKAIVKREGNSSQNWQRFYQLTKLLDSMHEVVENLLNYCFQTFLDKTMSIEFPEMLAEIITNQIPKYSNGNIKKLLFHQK
Chain of Ubiquitin carboxyl-terminal hydrolase 1 (Homo sapiens) (O94782 whole entry, looked up): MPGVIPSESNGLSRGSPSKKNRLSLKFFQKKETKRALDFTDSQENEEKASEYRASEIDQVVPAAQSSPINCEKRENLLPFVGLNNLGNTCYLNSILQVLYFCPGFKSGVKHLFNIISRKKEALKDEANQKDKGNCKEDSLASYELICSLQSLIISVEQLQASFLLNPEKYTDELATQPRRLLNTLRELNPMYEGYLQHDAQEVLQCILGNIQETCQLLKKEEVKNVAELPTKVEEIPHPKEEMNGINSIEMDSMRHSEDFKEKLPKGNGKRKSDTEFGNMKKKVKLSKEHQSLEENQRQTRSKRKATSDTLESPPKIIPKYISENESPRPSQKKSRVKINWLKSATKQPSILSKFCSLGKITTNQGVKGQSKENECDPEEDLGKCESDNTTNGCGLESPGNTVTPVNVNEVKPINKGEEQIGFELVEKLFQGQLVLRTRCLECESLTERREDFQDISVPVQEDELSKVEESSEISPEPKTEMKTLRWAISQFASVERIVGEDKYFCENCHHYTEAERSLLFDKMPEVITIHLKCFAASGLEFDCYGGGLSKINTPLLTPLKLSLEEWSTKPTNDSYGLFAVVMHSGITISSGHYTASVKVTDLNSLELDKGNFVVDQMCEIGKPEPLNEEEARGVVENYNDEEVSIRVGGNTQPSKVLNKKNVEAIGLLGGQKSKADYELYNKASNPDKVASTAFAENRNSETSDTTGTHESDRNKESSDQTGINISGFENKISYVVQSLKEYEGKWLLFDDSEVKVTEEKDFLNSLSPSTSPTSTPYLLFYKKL
Chain of 3',5'-cyclic-AMP phosphodiesterase 4B (Homo sapiens) (Q07343 whole entry, looked up): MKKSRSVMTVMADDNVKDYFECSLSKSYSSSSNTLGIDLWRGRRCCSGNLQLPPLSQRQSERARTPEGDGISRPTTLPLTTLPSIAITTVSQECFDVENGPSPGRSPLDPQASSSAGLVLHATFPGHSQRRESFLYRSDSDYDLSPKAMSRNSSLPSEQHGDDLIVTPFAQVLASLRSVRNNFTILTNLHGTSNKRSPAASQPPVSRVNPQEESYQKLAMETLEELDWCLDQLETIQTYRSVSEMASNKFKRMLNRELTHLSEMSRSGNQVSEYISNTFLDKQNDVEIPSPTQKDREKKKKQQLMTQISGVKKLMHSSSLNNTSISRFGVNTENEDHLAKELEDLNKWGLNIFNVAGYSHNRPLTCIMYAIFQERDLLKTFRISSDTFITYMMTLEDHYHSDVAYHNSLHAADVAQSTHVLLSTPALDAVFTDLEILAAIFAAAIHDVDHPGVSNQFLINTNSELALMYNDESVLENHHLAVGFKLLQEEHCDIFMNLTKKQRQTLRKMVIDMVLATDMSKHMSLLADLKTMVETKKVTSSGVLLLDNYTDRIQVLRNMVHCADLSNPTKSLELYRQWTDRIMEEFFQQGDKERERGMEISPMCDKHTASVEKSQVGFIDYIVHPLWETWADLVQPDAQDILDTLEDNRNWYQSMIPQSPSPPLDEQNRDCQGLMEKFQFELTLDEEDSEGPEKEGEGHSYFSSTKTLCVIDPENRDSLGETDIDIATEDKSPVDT

In the case of `O=C(c1ccc(F)cc1)C1CCN(CCCCc2ccccc2)CC1`, the Potency in [1] and in test [2] was > 46 µM (inactive) each time. Further, the Potency entry in test [3], in test [4] and in test [5] was “inactive” in each case.
With `CC1=C(C(=O)OC(C)C)[C@@H](c2cccc3nonc23)C([N+](=O)[O-])=C(C)N1`, the Potency entry in [6] is “inactive”.
Turning to `O=C(O)Cc1cc2ccccc2nc1C(=O)O`, the Potency in [1] and in [2] was > 46 µM (inactive) in each case. The Potency result in test [3], in test [7], in test [4], in test [5] and in test [6] was “inactive” in each case. Further, the activity change, negative = inhibition in test [8] (at 57.5 µM (top of the series)) is -1.15% (inactive). In addition, the figures for the max response in test [8] (setting [17]) and in test [8] (setting [18]) were 1.68% and 0.785%, respectively.
As for `CSCC[C@H](NC(=O)[C@H](Cc1ccccc1)NC[C@@H](NC[C@@H](N)CS)C(C)C)C(=O)O`, the Potency entry in test [6] is “inactive”.
Turning to `CC(=O)[C@H](CC(C)C)NC(=O)[C@@H](CC(C)C)NC(=O)[C@H](CC(C)C)NC(=O)OCc1ccccc1`, the Potency in test [1] is > 46 µM (inactive); in test [2] it was > 46 µM (inactive); in [5] it was 0.335 µM (active). Moreover, the Potency result in test [3], in test [7] and in [6] was “inactive” throughout.
With `O=C(O)CC1OC(=O)c2c(O)cccc21` (stereo not given), the Potency entry in test [9], in test [10], in test [11] and in test [12] was “inactive” in each case.
As for `COc1ccc2c(c1)c(CC(=O)N1CCOCC1)c(C)n2C(=O)c1ccc(Cl)cc1`, the Potency in test [1] and in [2] was > 46 µM (inactive) in each case. The Potency entry in test [3], in test [7] and in test [6] was “inactive” throughout.
`COc1ccc2c3c1O[C@H]1C[C@H](O)C=C[C@@]31CCN(C)C2`: the Potency in test [1] and in test [2] was > 46 µM (inactive) each time. In addition, the Potency result in test [3], in test [7] and in test [5] was “inactive” in each case. Further, in test [8] (at 57.5 µM (top of the series)), the activity change, negative = inhibition is 3.95% (inactive). Besides, the max response in test [8] (setting [17]) was found to be 9.55%; in [8] (setting [18]), 14.8%.
As to `CCCCCCCCCCCCCCCCOC[C@H](COP(=O)([O-])OCC[N+](C)(C)C)OC(=O)NC`, the activity change, negative = inhibition in test [6] was 5.26% [at 3.88 µM] (inactive).
As for `CCCCCCCCCCCCCCC[C@@H](O)[C@H](CO)NC(C)=O`, the activity change, negative = inhibition in [6] is -11.4% [at 3.88 µM] (inactive).
As for `c1ncc(CC2CCNCC2)[nH]1`, the Potency in [1] and in [2] was > 46 µM (inactive) each time. In addition, the Potency entry in [3], in [7], in [4], in test [5] and in test [6] was “inactive” throughout. In addition, the activity change, negative = inhibition in test [8] (at 57.5 µM (top of the series)) was 0.0288% (inactive). The max response in test [8] (setting [17]) is -18.2%; in test [8] (setting [18]), -15.8%.
For `CC(C)(C)NC[C@H](O)c1ccc(O)c(CO)c1`, the Potency is > 46 µM (inactive) and > 20.6 µM (inactive) in [1]; > 46 µM (inactive) and > 20.6 µM (inactive) in test [2]. Moreover, the Potency result in test [3], in test [7], in test [4] and in [5] was “inactive” each time. In addition, the activity change, negative = inhibition was -2.46% (inactive) in test [8] (at 25.7 µM (top of the series)) and 3.61% (inactive) in test [8] (at 57.5 µM (top of the series)). The max response is -16.6% in test [8] (setting [17]); -19.3% and -13% in test [8] (setting [18]).
With `C[C@H]1C[C@@H]([C@@H]2CC[C@]34O[C@H](CC[C@@]35C[C@H](C)C(=O)O5)CN24)OC1=O`, in test [13], the compound was called inactive. The Potency entry in [14], in test [9] and in test [12] was “inactive” throughout.
`C[C@]12CC[C@@H](O)C[C@@H]1CC[C@@H]1[C@@H]2CC[C@]2(C)C=CC[C@@H]12`: the Potency entry in test [6] was “inactive”.
Regarding `CN1[C@@H]2CC(OC(=O)[C@H](CO)c3ccccc3)C[C@@H]1[C@H]1O[C@H]12` (stereo not given in full), in test [5], the Potency entry is “inactive”.
Regarding `CC1=CC2=C[C@H](C)C[C@@]23OC(=C(C)C3=O)CC(C)(C)/C=C/C1=O`, the Potency in [15] is 5.95 µM (active); in [16], 0.526 µM (active); in test [14] it was 2.36 µM (active). In test [12], the Potency result is “inactive”.
Regarding `Nc1ncnc2c1ncn2C1O[C@H](COP(=O)(O)O)[C@@H](O)[C@H]1O` (stereo not given in full), the Potency result in test [6] was “inactive”.
As for `O=C(Nc1ccccc1)C12CC1/C(=N\O)c1ccccc1O2` (stereo not given), in test [6], the Potency entry was “inactive”.
Take `CC(=O)[C@@H]1[C@@H](O)C[C@H]2[C@]3(C)CC[C@H]4C(C)(C)CCC[C@]4(CO)[C@H]3C[C@H]3OC(=O)[C@@H]1[C@@]32C`: the Potency entry in test [15], in test [9] and in test [11] was “inactive” throughout.
With `Cc1cc(C)c(S(=O)(=O)Nc2cccc(C(F)(F)F)c2)c(C)c1`, the Potency in [1] and in [2] was > 46 µM (inactive) each time. For the same compound, the Potency entry in [3], in test [5] and in test [6] was “inactive” throughout.
Turning to `Nc1nc2c(ncn2[C@@H]2O[C@H](COP(=O)(O)OP(=O)(O)O)[C@@H](O)[C@H]2O)c(=O)[nH]1`, in [6], the Potency result is “inactive”.
Take `C[C@]12CC3CC(N)(C1)C[C@@](C)(C3)C2`: the Potency in test [1] and in test [2] was > 46 µM (inactive) in each case. The Potency result in test [3], in test [7] and in test [5] was “inactive” in each case. For the same compound, the activity change, negative = inhibition in test [8] (at 57.5 µM (top of the series)) was -0.0594% (inactive). In addition, the figures for the max response in test [8] (setting [17]) and in test [8] (setting [18]) were -24.5% and -26.5%, respectively.
As for `NC(CC(=O)Nc1ccc(Oc2cc(F)c(F)cc2Br)cc1)C(=O)O` (stereo not given), in test [6], the Potency entry was “inactive”.
Consider `Cc1ccc(NC2=CC(=O)c3sc(C)nc3C2=O)cc1`, for which the Potency result in test [6] was “inactive”.
Consider `CC(C)=CCN1CCC2(CCc3ccccc32)CC1`, for which the Potency entry in test [6] is “inactive”.
Regarding `CC1CCC(C(C)C)C(P(=O)(c2ccccc2)c2ccccc2)C1` (stereo not given), the Potency result in [6] was “inactive”.
